PubChem BioAssay (NCATS)
Records with an inconclusive call do not appear. The source made the active and inactive calls. Unless noted, calls come from the whole dose curve; as a rule, active = well fitted curve in either direction with a large enough effect (not every such curve was filed as active); inconclusive = small, poorly fitted or top-dose-only effect, or another doubt; inactive = flat fitted curve, though single readings scatter.

Experiments:
[1] = biological target: Lysosomal acid glucosylceramidase (Homo sapiens) (UniProt P04062); test: Glucocerebrosidase-p2 (AID 348; in the data active = potency below about 10 µM; note: potency is the fitted concentration of half-maximal effect); settings: purified GBA, blue fluorogenic substrate, 40 min
Sequence of Lysosomal acid glucosylceramidase (Homo sapiens) (P04062 whole entry, looked up): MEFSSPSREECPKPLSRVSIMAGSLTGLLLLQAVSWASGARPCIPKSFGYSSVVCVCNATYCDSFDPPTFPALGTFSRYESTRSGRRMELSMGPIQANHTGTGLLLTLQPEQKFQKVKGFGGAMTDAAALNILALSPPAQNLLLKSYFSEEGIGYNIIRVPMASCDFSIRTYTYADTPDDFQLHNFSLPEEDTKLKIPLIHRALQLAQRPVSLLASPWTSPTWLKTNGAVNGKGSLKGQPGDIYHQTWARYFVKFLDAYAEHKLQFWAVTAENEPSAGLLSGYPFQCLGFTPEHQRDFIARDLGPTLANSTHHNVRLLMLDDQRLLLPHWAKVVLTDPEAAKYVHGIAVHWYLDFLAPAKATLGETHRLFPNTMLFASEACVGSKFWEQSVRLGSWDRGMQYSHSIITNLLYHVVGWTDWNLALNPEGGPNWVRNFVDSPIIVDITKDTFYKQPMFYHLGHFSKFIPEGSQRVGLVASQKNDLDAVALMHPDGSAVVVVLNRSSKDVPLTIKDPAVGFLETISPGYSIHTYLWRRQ
Summary of the method: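 Compounds titrated from 0.6 nM upwards against 0.2 nM enzyme in pH 5.9 citric acid/KH2PO4, taurocholate, tween-20; blue fluorogenic substrate 80 uM, 40 min room temperature, stopped and read Ex 365/Em 440 for AC50.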

[2] = AP1 Signaling Pathway (AID 357); settings: ME-180 AP-1-bla reporter, EGF-induced, beta-lactamase ratio, 5 h; at 7.69 µM (top of the series) unless noted; note: % is set by controls: 0 for no effect and ±100 for the full control effect
Summary of the method: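 AP-1-bla ME-180 cells with beta-lactamase reporter under AP-1 response element, stimulated with EC50 EGF; compounds titrated, 5 hours at 37 degrees Celsius. CCF4 read at 460/530 nm ratio; positive and negative modulators judged by AC50.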

[3] = NFAT Signaling Pathway (AID 444); settings: Jurkat NFAT-bla M1, carbachol, beta-lactamase ratio, 5 h; at 7.69 µM (top of the series) unless noted;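 note: carbachol stimulus at about its EC50 of 1 µM final; % is set by controls: 0 for no effect and ±100 for the full control effect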
Summary of the method: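 Jurkat cells with NFAT-driven β-lactamase reporter and co-expressed M1 receptor, stimulated with carbachol (final 1 uM, ~EC50), compound titration, 5 h at 37 °C. CCF4 loaded 1 h at RT; 460/530 nm ratio gave %activity and AC50.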

[4] = Stat Signaling Pathway (AID 446); settings: ME-180 (cervical carcinoma) SIE beta-lactamase reporter, IL-6 stimulated, 5 h; at 7.69 µM (top of the series) unless noted;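 note: ME-180 cervical cancer cells given 40 pM IL-6 alongside compound; SIE-controlled beta-lactamase reporter measured as 460/530 nm FRET emission ratio; % is set by controls: 0 for no effect and ±100 for the full control effect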
Summary of the method: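 IL-6/STAT signaling read in ME-180 cells via an SIE beta-lactamase reporter. Stimulus was 40 pM IL-6 (its AC50) for 5 hrs, so both activation and inhibition register.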

[5] = biological target: Glucocorticoid receptor (Homo sapiens) (UniProt P04150); test: GR-GFP Redistribution (AID 450;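 active = compounds whose dose series gives a full or clear partial fitted curve of increased nuclear translocation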; note: potency is the fitted concentration of half-maximal effect); settings: U2OS GR-GFP nuclear translocation, laser cytometry, 2 h
Sequence of Glucocorticoid receptor (Homo sapiens) (P04150 whole entry, looked up, the tested form may be a part): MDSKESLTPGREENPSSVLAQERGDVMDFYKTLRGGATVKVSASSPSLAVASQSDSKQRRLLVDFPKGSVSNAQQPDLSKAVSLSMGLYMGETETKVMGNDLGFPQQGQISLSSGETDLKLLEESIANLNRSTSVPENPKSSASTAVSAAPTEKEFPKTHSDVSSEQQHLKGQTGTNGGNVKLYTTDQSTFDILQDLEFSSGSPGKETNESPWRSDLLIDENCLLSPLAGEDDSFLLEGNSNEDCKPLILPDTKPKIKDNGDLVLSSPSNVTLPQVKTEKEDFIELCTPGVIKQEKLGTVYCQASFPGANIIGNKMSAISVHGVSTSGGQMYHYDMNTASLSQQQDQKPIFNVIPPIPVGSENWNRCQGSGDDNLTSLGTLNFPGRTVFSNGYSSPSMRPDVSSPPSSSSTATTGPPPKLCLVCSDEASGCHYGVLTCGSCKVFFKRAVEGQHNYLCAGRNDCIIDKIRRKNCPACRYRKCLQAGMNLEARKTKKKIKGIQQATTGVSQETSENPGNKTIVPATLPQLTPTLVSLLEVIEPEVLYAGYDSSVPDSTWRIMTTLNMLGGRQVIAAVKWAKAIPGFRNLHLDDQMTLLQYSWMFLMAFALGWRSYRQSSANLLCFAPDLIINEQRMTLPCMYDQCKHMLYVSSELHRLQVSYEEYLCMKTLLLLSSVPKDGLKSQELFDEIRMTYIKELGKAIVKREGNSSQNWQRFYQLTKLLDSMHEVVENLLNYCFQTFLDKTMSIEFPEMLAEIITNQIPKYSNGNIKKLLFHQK

[6] = biological target: Glucocorticoid receptor (Homo sapiens) (UniProt P04150); test: GR-EFC Redistribution (AID 451; calls by dose curve; note: potency is the fitted concentration of half-maximal effect); settings: CHO-K1 GR-EFC translocation, beta-gal luminescence, 2 h
Summary of the method: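 CHO-K1 cells expressing nuclear EA and GR-ED fragments of b-gal; compounds titrated up to 46 uM final, 2 h at 37 C. GR nuclear translocation read as complemented b-gal luminescence after 1 h RT detection.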

[7] = biological target: Mitogen-activated protein kinase 10 (Mus musculus) (UniProt Q61831); test: JNK3 AlphaScreen Assay (AID 530); settings: JNK3 lysate, c-Jun phosphorylation; series mostly up to 11.4 µM;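 note: kinase came from lysate of stimulated human HepG2 cells; signal reports phosphorylation of biotinylated GST-cJun 1-79 at Ser73 with 10 µM ATP; % is set by controls: 0 for no effect and ±100 for the full control effect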
Summary of the method: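 Pre-activated (IL-1β/TNFα) JNK3 in HepG2 lysates phosphorylates biotin-GST-cJun(1-79), 10 uM ATP; anti-phospho-cJun(Ser73) AlphaScreen read at room temperature, pH 7.6 Tris buffer. Compounds pre-incubated 15 min as titrations.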

[8] = biological target: 3',5'-cyclic-AMP phosphodiesterase 4B (Homo sapiens) (UniProt Q07343); test: qHTS Assay for Inhibitors of PDE-IV (AID 607; active = well fitted activation curve with a large enough effect in the main read-out, with a control signal flat, not every such curve was filed as active; note: % of control where 0% means no effect); settings: HEK293 ACTOne CNG channel cells, membrane potential fluorescence; series mostly up to 22.9 µM
Sequence of 3',5'-cyclic-AMP phosphodiesterase 4B (Homo sapiens) (Q07343 whole entry, looked up): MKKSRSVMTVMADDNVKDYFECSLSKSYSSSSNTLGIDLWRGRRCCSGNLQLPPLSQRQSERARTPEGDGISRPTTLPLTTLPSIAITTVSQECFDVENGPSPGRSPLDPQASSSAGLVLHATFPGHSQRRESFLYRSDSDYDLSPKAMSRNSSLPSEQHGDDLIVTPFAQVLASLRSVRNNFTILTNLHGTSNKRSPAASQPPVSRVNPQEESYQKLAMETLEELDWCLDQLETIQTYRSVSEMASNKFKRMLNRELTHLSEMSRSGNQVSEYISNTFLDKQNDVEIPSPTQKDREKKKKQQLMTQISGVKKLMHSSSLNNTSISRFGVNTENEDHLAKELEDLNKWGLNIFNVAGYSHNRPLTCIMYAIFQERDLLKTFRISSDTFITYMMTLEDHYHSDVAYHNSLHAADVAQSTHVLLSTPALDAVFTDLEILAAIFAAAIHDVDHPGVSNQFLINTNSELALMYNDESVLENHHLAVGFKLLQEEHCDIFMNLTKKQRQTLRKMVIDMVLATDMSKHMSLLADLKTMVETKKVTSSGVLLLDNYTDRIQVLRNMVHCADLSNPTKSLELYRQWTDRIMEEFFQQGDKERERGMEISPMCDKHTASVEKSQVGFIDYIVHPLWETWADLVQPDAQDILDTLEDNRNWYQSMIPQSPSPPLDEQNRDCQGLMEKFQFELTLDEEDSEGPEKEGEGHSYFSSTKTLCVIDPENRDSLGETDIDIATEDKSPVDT
Summary of the method: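 Live HEK293 cells with a modified cyclic nucleotide-gated (CNG) channel report intracellular cAMP via membrane-potential dye fluorescence (ex 535/em 590 nm). Endogenous PDE-IV was targeted. Compounds were tested at up to 22.9 uM final; RO 20-1724 100 uM served as control.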

CC(C)=C[C@H]1[C@@H](C(=O)Oc2ccccc2C(C)C)C1(C)C
inactive: Potency [1] > 11.4 µM | activity change, negative = inhibition [2] 9.15% | activity change, negative = inhibition [3] 3.56% | activity, negative = inhibition [4] 6.13% | Potency [5] > 46 µM | Potency [6] > 9.22 µM | Potency [7] | Potency [8]

NCCOc1ccccn1
inactive: Potency [1] > 11.4 µM | activity change, negative = inhibition [2] 10% | activity change, negative = inhibition [3] 1.74% | activity, negative = inhibition [4] -2.14% | Potency [5] > 46 µM | Potency [6] > 9.22 µM | Potency [7] | Potency [8]

O=C(O)CCn1cnc2c(=S)nc[nH]c21
inactive: Potency [1] > 11.4 µM | activity change, negative = inhibition [2] -2.08% | activity change, negative = inhibition [3] 1.47% | activity, negative = inhibition [4] -0.455% | Potency [5] > 46 µM | Potency [6] > 9.22 µM | Potency [7] | Potency [8]

Nc1nc(SCC(=O)c2ccc(Br)cc2)c2[nH]cnc2n1
inactive: Potency [1] > 11.4 µM | activity change, negative = inhibition [2] -11.1% | activity change, negative = inhibition [3] 23.5% | activity, negative = inhibition [4] 1.94% | Potency [5] > 46 µM | Potency [6] > 9.22 µM | Potency [7] | Potency [8]

C[N+]1(CCN=C=NC2CCCCC2)CCOCC1
inactive: Potency [1] > 11.4 µM | activity change, negative = inhibition [2] 9.01% | activity change, negative = inhibition [3] -4.19% | activity, negative = inhibition [4] -0.107% | Potency [5] > 46 µM | Potency [6] > 9.22 µM | Potency [7] | Potency [8]

COc1nc(Cl)nc(Cl)c1Cl (tested in a mixture with another compound)
inactive: Potency [1] > 11.4 µM | activity change, negative = inhibition [2] 2.89% | activity change, negative = inhibition [3] 3.88% | activity, negative = inhibition [4] 7.12% | Potency [5] > 46 µM | Potency [6] > 9.22 µM | Potency [7] | Potency [8]

CC(C)Oc1cc(O)c2c(c1)OCC=C2CCC(=O)O
inactive: Potency [1] > 11.4 µM | activity change, negative = inhibition [2] 0.742% | activity change, negative = inhibition [3] -2.86% | activity, negative = inhibition [4] 0.331% | Potency [5] > 46 µM | Potency [6] > 9.22 µM | Potency [7] | Potency [8]

Nc1nc(N)c(N=Nc2ccc(C(=O)O)c(O)c2)c(N)n1
inactive: Potency [1] > 11.4 µM | activity change, negative = inhibition [2] 2.15% | activity change, negative = inhibition [3] 15.4% | activity, negative = inhibition [4] -2.93% | Potency [5] > 46 µM | Potency [6] > 9.22 µM | Potency [7] | Potency [8]

Cc1nc2sc3c(c2c(=O)[nH]1)CCCC3
inactive: Potency [1] > 11.4 µM | activity change, negative = inhibition [2] 10.8% | activity change, negative = inhibition [3] -6.08% | activity, negative = inhibition [4] 6.96% | Potency [5] > 46 µM | Potency [6] > 9.22 µM | Potency [7] | Potency [8]

CN(C)C[C@@H](O)c1ccc(Cl)c2ccccc12
inactive: Potency [1] > 11.4 µM | activity change, negative = inhibition [2] 13.3% | activity change, negative = inhibition [3] -4.99% | activity, negative = inhibition [4] 18.4% | Potency [5] > 46 µM | Potency [6] > 9.22 µM | Potency [7] | Potency [8]

NC(=S)N/N=C\c1c[nH]c2ccccc12
inactive: Potency [1] > 11.4 µM | activity change, negative = inhibition [2] 2.82% | activity change, negative = inhibition [3] -6% | activity, negative = inhibition [4] 13.8% | Potency [5] > 46 µM | Potency [6] > 9.22 µM | Potency [7] | Potency [8]

Clc1cccc(Cl)c1C(Nc1nncs1)Nc1nncs1
inactive: Potency [1] > 11.4 µM | activity change, negative = inhibition [2] -1.25% | activity change, negative = inhibition [3] 2.41% | activity, negative = inhibition [4] -3.83% | Potency [5] > 46 µM | Potency [6] > 9.22 µM | Potency [7] | Potency [8]

C[n+]1cccc(/C=C\c2ccc3cccc(O)c3n2)c1
inactive: Potency [1] > 11.4 µM | activity change, negative = inhibition [2] -0.115% | activity change, negative = inhibition [3] 10.1% | activity, negative = inhibition [4] 3.53% | Potency [5] > 46 µM | Potency [6] > 9.22 µM | Potency [7] | Potency [8]

O=S(=O)(c1cccc(C(F)(F)F)c1)N1c2ccccc2-n2cccc2[C@H]1c1cccnc1
inactive: Potency [1] > 11.4 µM | activity change, negative = inhibition [2] -23.2% | activity change, negative = inhibition [3] -6.39% | activity, negative = inhibition [4] -6.23% | Potency [5] > 46 µM | Potency [6] > 9.22 µM | Potency [7] | Potency [8]

CC(=O)Nc1ccccc1C=C1c2ccccc2-c2ccccc21
inactive: Potency [1] > 11.4 µM | activity change, negative = inhibition [2] -4.76% | activity change, negative = inhibition [3] 18% | activity, negative = inhibition [4] -16.5% | Potency [5] > 46 µM | Potency [6] > 9.22 µM | Potency [7] | Potency [8]

CC(C)[C@H](N=Cc1ccccc1O)C(=O)O
inactive: Potency [1] > 11.4 µM | activity change, negative = inhibition [2] -4.87% | activity change, negative = inhibition [3] 4.44% | activity, negative = inhibition [4] -0.012% | Potency [5] > 46 µM | Potency [6] > 9.22 µM | Potency [7] | Potency [8]

C=CCNS(=O)(=O)c1ncnc2nc[nH]c12
inactive: Potency [1] > 11.4 µM | activity change, negative = inhibition [2] -7.02% | activity change, negative = inhibition [3] -12.1% | activity, negative = inhibition [4] 14.4% | Potency [5] > 46 µM | Potency [6] > 9.22 µM | Potency [7] | Potency [8]
